Among the test systems are HCT-15 colon; HT29 colon; SNB-75 CNS; SNB-19 CNS; U251 CNS; PC-3 prostate; SK-MEL-5 melanoma; UACC-62 melanoma; LOX IMVI melanoma; SK-MEL-28 melanoma; SK-MEL-2 melanoma; EKVX NSCLC; SN12C renal; UO-31 renal; TK-10 renal; ACHN renal; CAKI-1 renal; A498 renal; CCRF-CEM leukemia; MOLT-4 leukemia.
Assay in all cases: NCI-60 one-dose screen, 48 h (100 = growth as untreated, 0 = no growth, -100 = all killed)
What all share (settings): 10 µM

8 compounds from PubChem BioAssay (NCI) can be followed below.

Molecules are shown by their SMILES. This is part of a sample that, as a whole, favours compounds with a hit. Of some 83,000 tested, about 20% had one in any assay.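 Each cell line was grown in a 96-well plate and treated with one concentration of compound for 48 hours. Values below 10 were considered active.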 Unmarked numbers belong to inactive results. Activity calls are given as the source filed them.

As to `O=C(CSc1nnc(-c2c[nH]c3ccccc23)n1-c1ccccc1)c1ccc(Cl)cc1`, the growth was 73.3% in the experiment with HCT-15 colon; 42.6% in the experiment with HT29 colon; 54.7% in the experiment with SNB-75 CNS; 40% in the experiment with SNB-19 CNS; 30.1% in the experiment on U251 CNS; 60.4% in the experiment with PC-3 prostate. Also, the growth in the experiment with SK-MEL-5 melanoma is 78.2%; with UACC-62 melanoma, 52.8%; in the experiment on LOX IMVI melanoma it was 15.9%; in the experiment on SK-MEL-28 melanoma it was 68.3%; in the experiment with SK-MEL-2 melanoma, 33.7%; in the experiment on EKVX NSCLC, 25.6%. Further, the growth is 64.6% in the experiment on SN12C renal; 54.8% with UO-31 renal; 84% in the experiment with TK-10 renal; 57.5% with ACHN renal; 64.5% in the experiment on CAKI-1 renal; 57.3% in the experiment on A498 renal. For the same compound, the growth with CCRF-CEM leukemia was 92.7%; in the experiment with MOLT-4 leukemia, 104%.

`CCOC(=O)C1=C(N)N(c2ccccc2)C2=C(C(=O)CC(C)(C)C2)C1c1ccccc1OC` (stereo not given): the growth is 96.3% with HCT-15 colon; 103% in the experiment on HT29 colon; 94% with SNB-75 CNS; 92.2% in the experiment on SNB-19 CNS; 111% in the experiment with U251 CNS; 89.2% in the experiment on PC-3 prostate. Further, the growth in the experiment with SK-MEL-5 melanoma was 97.2%; with UACC-62 melanoma, 80.4%; in the experiment with LOX IMVI melanoma it was 101%; in the experiment on SK-MEL-28 melanoma, 110%; with SK-MEL-2 melanoma it was 109%; in the experiment with EKVX NSCLC, 91.9%. Moreover, the growth with SN12C renal was 92.6%; in the experiment with UO-31 renal it was 74.4%; in the experiment with TK-10 renal it was 106%; with ACHN renal it was 103%; in the experiment with CAKI-1 renal it was 97.2%; with A498 renal, 98.7%. Further, the growth in the experiment with CCRF-CEM leukemia is 100%; with MOLT-4 leukemia, 105%.

For the compound `CN1CCN(Cc2ccc(C(=O)Nc3cccc(Nc4ccc5cc(O)ccc5n4)c3)cc2C(F)(F)F)CC1`, the growth is -81% (active) with HCT-15 colon; -49.4% (active) in the experiment on HT29 colon; -11.4% (active) in the experiment on SNB-75 CNS; -54% (active) in the experiment on SNB-19 CNS; -65% (active) in the experiment with U251 CNS; -22.9% (active) in the experiment on PC-3 prostate. Moreover, the growth in the experiment on SK-MEL-5 melanoma is -99.7% (active); in the experiment on UACC-62 melanoma, -90.1% (active); in the experiment on LOX IMVI melanoma, -93.5% (active); in the experiment on SK-MEL-28 melanoma, -91.9% (active); with SK-MEL-2 melanoma it was -95% (active); with EKVX NSCLC, -40.7% (active). Also, the growth in the experiment on SN12C renal was -64% (active); with UO-31 renal it was -36.8% (active); with TK-10 renal, 24%; with ACHN renal, -56.8% (active); in the experiment on CAKI-1 renal, -28% (active); with A498 renal it was 148%. For the same compound, the figures for the growth with CCRF-CEM leukemia and in the experiment with MOLT-4 leukemia were -37.1% (active) and -41.1% (active), respectively.

For the compound `Cc1ccc(-c2nc(Nc3ccccc3C(=O)O)c3ccccc3n2)cc1`, the growth in the experiment with HCT-15 colon was 4.66% (active); in the experiment on HT29 colon, 17.8%; in the experiment on SNB-75 CNS, 15.7%; with SNB-19 CNS, 8.82% (active); with U251 CNS, 18.4%; in the experiment with PC-3 prostate, 15.7%. The growth in the experiment with SK-MEL-5 melanoma is -24.8% (active); with UACC-62 melanoma, 11%; in the experiment with LOX IMVI melanoma it was 8.57% (active); in the experiment on SK-MEL-28 melanoma, 28.8%; in the experiment on SK-MEL-2 melanoma, 5.75% (active); in the experiment on EKVX NSCLC, 13.1%. For the same compound, the growth in the experiment on SN12C renal is 22.2%; with UO-31 renal, 12.6%; with TK-10 renal, 58.9%; in the experiment on ACHN renal, 7.89% (active); in the experiment with CAKI-1 renal it was 21.1%; in the experiment with A498 renal, 21.6%. Besides, the values for the growth in the experiment on CCRF-CEM leukemia and with MOLT-4 leukemia were 12.8% and 10.9%, respectively.

Turning to `CC1(C)[C@@H](NCO)CC[C@]2(C)[C@H]3C(=O)C=C4[C@@H]5C[C@](C)(CO)CC[C@]5(C)CC[C@@]4(C)[C@]3(C)CC[C@@H]12`, the growth in the experiment on HCT-15 colon was 13.6%; in the experiment with HT29 colon, 13.9%; with SNB-75 CNS, 106%; in the experiment on SNB-19 CNS it was 70.1%; in the experiment on U251 CNS, 18.9%; with PC-3 prostate, 31.3%. Also, the growth in the experiment with SK-MEL-5 melanoma is 61%; in the experiment on UACC-62 melanoma it was 50.2%; in the experiment with LOX IMVI melanoma, -74.8% (active); with SK-MEL-28 melanoma, -29.5% (active); in the experiment with SK-MEL-2 melanoma, 94.6%; in the experiment with EKVX NSCLC, 75.5%. In addition, the growth in the experiment on SN12C renal was 72%; in the experiment on UO-31 renal, 54.9%; in the experiment on TK-10 renal, 107%; in the experiment on ACHN renal it was 63.1%; in the experiment with CAKI-1 renal, 59.1%; with A498 renal it was 140%. Further, the results for the growth in the experiment on CCRF-CEM leukemia and in the experiment on MOLT-4 leukemia were 70.3% and 16.5%, respectively.

`O=C1NC(=NC23CC4CC(CC(C4)C2)C3)N/C1=C\c1ccc2ncoc2c1`: the growth in the experiment with HCT-15 colon was 0.0072% (active); in the experiment on HT29 colon, 4.66% (active); with SNB-75 CNS, -8.6% (active); in the experiment with SNB-19 CNS, 6.88% (active); in the experiment with U251 CNS, 10%; in the experiment with PC-3 prostate, 5.37% (active). The growth with SK-MEL-5 melanoma is 1.95% (active); in the experiment on UACC-62 melanoma it was -71.4% (active); with LOX IMVI melanoma, 0.372% (active); in the experiment on SK-MEL-28 melanoma it was -18.6% (active); in the experiment with SK-MEL-2 melanoma, -92.4% (active); with EKVX NSCLC it was -14% (active). Moreover, the growth was 2.78% (active) in the experiment with SN12C renal; 1.68% (active) in the experiment with UO-31 renal; 24.2% in the experiment with TK-10 renal; -10.4% (active) in the experiment on ACHN renal; 7.48% (active) in the experiment on CAKI-1 renal; -5.36% (active) with A498 renal. The growth with CCRF-CEM leukemia was -6.48% (active); with MOLT-4 leukemia, 10.6%.

On to `CCCn1c(=O)c2[nH]c(-c3ccc(OCc4nc5ccc(F)cc5[nH]4)cc3)nc2n(CCC)c1=O`, for which the growth was 28.7% in the experiment with HCT-15 colon; 26.7% in the experiment on HT29 colon; -23.5% (active) with SNB-75 CNS; 50.4% in the experiment on SNB-19 CNS; 0.191% (active) in the experiment with U251 CNS; 36.3% in the experiment with PC-3 prostate. Further, the growth in the experiment with SK-MEL-5 melanoma was -22.5% (active); with UACC-62 melanoma it was 3.86% (active); in the experiment with LOX IMVI melanoma, -29.3% (active); in the experiment with SK-MEL-28 melanoma, 38%; in the experiment with SK-MEL-2 melanoma, 28.6%; with EKVX NSCLC it was 34.4%. In addition, the growth in the experiment on SN12C renal is -20.1% (active); in the experiment with UO-31 renal it was -78.7% (active); in the experiment on TK-10 renal it was -3.59% (active); in the experiment on ACHN renal it was -56.6% (active); in the experiment on CAKI-1 renal, 6.55% (active); in the experiment with A498 renal, -85.8% (active). For the same compound, the growth was 44% in the experiment with CCRF-CEM leukemia and 24.7% in the experiment with MOLT-4 leukemia.

`CC(=O)Oc1ccccc1C(=O)Oc1ccc(C(=O)/C=C/c2ccncc2)cc1`: the growth in the experiment with HCT-15 colon is -4.84% (active); in the experiment on HT29 colon, 22%; in the experiment with SNB-75 CNS, 102%; with SNB-19 CNS it was 47.2%; in the experiment on U251 CNS it was 14.7%; with PC-3 prostate, 54.7%. Further, the growth in the experiment on SK-MEL-5 melanoma was 71.2%; with UACC-62 melanoma, 50.6%; with LOX IMVI melanoma, -44.2% (active); in the experiment on SK-MEL-28 melanoma, 68.8%; with SK-MEL-2 melanoma, 108%; in the experiment with EKVX NSCLC it was 80.6%. In addition, the growth in the experiment on SN12C renal was 18.6%; in the experiment with UO-31 renal, 38.7%; in the experiment on TK-10 renal, 91.6%; with ACHN renal it was 56%; with CAKI-1 renal, 59.7%; in the experiment with A498 renal, 84%. Moreover, the growth with CCRF-CEM leukemia was 43.6%; in the experiment with MOLT-4 leukemia, 40.1%.
